RPL19A TOR yeast: RPL19A-GFP expression modulators in yeast, primary screen, cell-based, S. cerevisiae, multiplex flow cytometry, MLPCN; percent response vs DMSO, % at 10 µM; AID 2025, 2009; S. cerevisiae RPL19A-GFP strain, 3 h; active compounds read low; 0.3% of 330,000 active;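 active = percent response vs DMSO below 50%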;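 note: median channel GFP fluorescence of the barcoded RPL19A-GFP strain; ratio of sample median GFP to plate DMSO average so 100% = DMSO; lower means less RPL19A-GFP as with rapamycin TOR inhibition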
CIT2 TOR yeast: modulators of CIT2-GFP expression in yeast, primary screen, S. cerevisiae, GFP fusion, multiplex flow cytometry, MLPCN library; AID 2029, 2009; GFP response vs DMSO, % at 10 µM; 0.065% of 320,000 active; S. cerevisiae CIT2-GFP strain, 3 h; 100 means same as DMSO wells;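 active = GFP response relative to DMSO above a set limit, near the screen mean plus 3 SD, cut at about 150% in these data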;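 note: ratio of well median GFP fluorescence to mean of DMSO wells on the plate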
AGP1 TOR yeast: modulators of AGP1-GFP expression in yeast TOR pathway, primary screen, cell-based, multiplex flow cytometry, S. cerevisiae, MLPCN library. 3 h; GFP as percent of DMSO wells. GFP response vs DMSO, % at 10 µM. 0.02% of 320,000 active;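 active = GFP response relative to DMSO above a set limit, near screen average plus 3 SD, cut at about 150% in these data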;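 note: median GFP channel fluorescence of the gated AGP1 strain per well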
LAP4-GFP MLPCN: modulators of LAP4-GFP expression in yeast, primary screen, S. cerevisiae, multiplex flow cytometry, MLPCN library; AID 2023, 2009; GFP response vs DMSO, % at 10 µM; 3 h; median GFP as percent of DMSO wells; 0.34% of 320,000 active;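 active = GFP response vs DMSO above a set limit, about the screen mean plus 3 SD, cut at about 150% in these data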
MEP2-GFP yeast: modulators of MEP2-GFP levels in yeast, primary screen, S. cerevisiae, multiplex flow cytometry, MLPCN library | S. cerevisiae MEP2-GFP strain, 3 h; 100% = DMSO control level | GFP response vs DMSO, % at 10 µM | 0.51% of 330,000 active | AID 2016, 2009;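 active = GFP response versus DMSO above a set limit, roughly screen mean plus 3 SD, cut at about 180% in these data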;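 note: median GFP fluorescence of the barcode-gated MEP2-GFP cells per well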
LAP4-GFP pick2: LAP4-GFP expression modulators in yeast, confirmation, cell-based, second cherry pick, flow cytometry | 20% of 590 active | GFP response vs DMSO, % at 10 µM | shares compounds with LAP4-GFP MLPCN | S. cerevisiae LAP4-GFP strain, 3 h;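 active = GFP signal as percent of the solvent control above about 150%, meaning raised reporter expression, limit read from the data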;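 note: ratio of well median GFP fluorescence to plate DMSO mean so 100% = DMSO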
MEP2-GFP pick2: modulators of MEP2-GFP levels in yeast, confirmation, S. cerevisiae, flow cytometry GFP, second cherry picks. shares compounds with LAP4-GFP MLPCN. S. cerevisiae MEP2-GFP strain, 3 h. GFP response vs DMSO, % at 10 µM. 10% of 590 active. AID 2622, 2010;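 active = GFP signal above 150% of the solvent control wells, that is a rise of more than half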;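 note: median channel GFP fluorescence of all gated yeast cells per well; ratio of median GFP to plate DMSO average so 100% = DMSO level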
RPL19A-GFP pick2: RPL19A-GFP modulators in TOR pathway yeast, confirmation, cell-based, S. cerevisiae, flow cytometry, second cherry pick | shares compounds with LAP4-GFP MLPCN | S. cerevisiae RPL19A-GFP strain, 3 h; active compounds read low; 100% means same as DMSO wells | GFP response vs DMSO, % at 10 µM | 3% of 590 active;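 active = under 65% GFP response relative to DMSO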;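 note: median GFP channel fluorescence per well over the all cells gate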
CIT2-GFP pick2: modulators of CIT2-GFP expression in yeast, confirmation, flow cytometry, second cherry pick, single plex; shares compounds with LAP4-GFP MLPCN; S. cerevisiae CIT2-GFP strain, 3 h; DMSO control wells read 100%; GFP response vs DMSO, % at 10 µM; 8% of 590 active;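 active = GFP response vs DMSO above about 150%, limit read from the data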;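 note: median green fluorescence per well over all gated yeast cells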
AGP1-GFP pick2: AGP1-GFP expression modulators, hit retest, confirmation, cell-based, flow cytometry, S. cerevisiae, cherry pick set 2. percent response vs DMSO, % at 10 µM. S. cerevisiae AGP1-GFP strain, 3 h. AID 2643, 2010. 590 tested, under 10 active. shares compounds with LAP4-GFP MLPCN;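 active = over 150 percent of DMSO response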;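 note: median GFP channel fluorescence over all cells without mother daughter split; sample median GFP divided by mean DMSO control so 100% equals DMSO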
s288c autofluor: compound autofluorescence in yeast s288c, dose response, artefact control for yeast TOR pathway GFP screen, s288c strain; shares compounds with LAP4-GFP MLPCN; S. cerevisiae s288c, 520 nm autofluorescence, flow cytometry, 3 h; active compounds read high; zero means same as solvent-only cells; fluorescence change (kMESF span) at 33 µM; 610 tested, under 10 active;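 active = fluorescence span over the dose series, or activity score, above about 33, limit read from the data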
An asterisk follows results filed as active. Shown are actives, neighbours in structure and some others; about 0.92% of the full set was active somewhere.

Screening CCCN1C(=O)c2cc(C(=O)Nc3ccc(OC)c(OC)c3)ccc2C1Nc1ccc(OC)c(OC)c1 (stereo unspecified) returned RPL19A TOR yeast 122, CIT2 TOR yeast 108, AGP1 TOR yeast 106, LAP4-GFP MLPCN 92 and MEP2-GFP yeast 125.
`CCCCCn1nc(C(=O)N(CC)c2c(N)n(CCCC)c(=O)[nH]c2=O)c2ccccc2c1=O` gave RPL19A TOR yeast 97, CIT2 TOR yeast 105, AGP1 TOR yeast 98, LAP4-GFP MLPCN 96 and MEP2-GFP yeast 98.
Screening CC1CCN(S(=O)(=O)c2c[nH]c(=O)[nH]c2=O)CC1 returned RPL19A TOR yeast 91, CIT2 TOR yeast 99, AGP1 TOR yeast 95, LAP4-GFP MLPCN 89 and MEP2-GFP yeast 98.
O=C1CCC([N+](=O)[O-])C(c2ccc(Cl)c([N+](=O)[O-])c2)N1 (stereo unspecified) was read as RPL19A TOR yeast 95, CIT2 TOR yeast 93, AGP1 TOR yeast 101, LAP4-GFP MLPCN 106 and MEP2-GFP yeast 95.
Cc1ccc(CNc2nc(N)c([N+](=O)[O-])c(Nc3cccc(F)c3)n2)cc1 was read as RPL19A TOR yeast 101, CIT2 TOR yeast 105, AGP1 TOR yeast 104, LAP4-GFP MLPCN 106 and MEP2-GFP yeast 103.
For CCO[C@H]1OC(C(=O)NC2CC2)=C[C@@H](c2ccc(Br)cc2)[C@@H]1CCCO the results were RPL19A TOR yeast 98, CIT2 TOR yeast 67, AGP1 TOR yeast 76, LAP4-GFP MLPCN 134 and MEP2-GFP yeast 102.
`COc1cc(/C=C2/C(=O)ON=C2c2ccccc2)ccc1O` gave RPL19A TOR yeast 95, CIT2 TOR yeast 99, AGP1 TOR yeast 78, LAP4-GFP MLPCN 173*, MEP2-GFP yeast 93 and s288c autofluor 0.2.
`CCCCC[C@@H]1C=C(C(=O)O)[C@H](c2ccc(F)cc2)N1S(=O)(=O)c1ccc(C)cc1` gave RPL19A TOR yeast 94, CIT2 TOR yeast 93, AGP1 TOR yeast 92, LAP4-GFP MLPCN 91 and MEP2-GFP yeast 91.
Screening CSc1nc(N2CCOCC2)c2ccccc2n1 returned RPL19A TOR yeast 96, CIT2 TOR yeast 92, AGP1 TOR yeast 92, LAP4-GFP MLPCN 93 and MEP2-GFP yeast 95.
Cc1ccc(O)c(N=Nc2nccs2)c1 was read as RPL19A TOR yeast 89, CIT2 TOR yeast 75, AGP1 TOR yeast 75, LAP4-GFP MLPCN 171*, MEP2-GFP yeast 100, LAP4-GFP pick2 227*, MEP2-GFP pick2 141, RPL19A-GFP pick2 101, CIT2-GFP pick2 132, AGP1-GFP pick2 95 and s288c autofluor 0.61.
CCCc1cc(N2CCOCC2)n2nc(C)c(-c3ccccc3)c2n1 was read as RPL19A TOR yeast 103, CIT2 TOR yeast 99, AGP1 TOR yeast 94, LAP4-GFP MLPCN 99 and MEP2-GFP yeast 109.
`CCSC1=NSC2=NC(=O)/C(=C\c3coc4ccccc4c3=O)C(=N)N12` gave RPL19A TOR yeast 85, CIT2 TOR yeast 74, AGP1 TOR yeast 40, LAP4-GFP MLPCN 130, MEP2-GFP yeast 268*, LAP4-GFP pick2 309*, MEP2-GFP pick2 169*, RPL19A-GFP pick2 169, CIT2-GFP pick2 161* and AGP1-GFP pick2 114.
Cc1noc(C)c1NC(=O)Nc1cccc2c1O[C@H](CN(C)S(=O)(=O)c1cn(C)cn1)[C@@H](C)CN([C@H](C)CO)C2=O was read as RPL19A TOR yeast 99, CIT2 TOR yeast 113, AGP1 TOR yeast 104, LAP4-GFP MLPCN 99 and MEP2-GFP yeast 97.
Screening CC[n+]1ccccc1/C=C1\Sc2ccc(C)cc2N1C returned RPL19A TOR yeast 100, CIT2 TOR yeast 98, AGP1 TOR yeast 85, LAP4-GFP MLPCN 90 and MEP2-GFP yeast 110.
Screening Cc1nc(N2CCN(S(=O)(=O)c3ccccc3C#N)CC2)c2c(-c3cccs3)csc2n1 returned RPL19A TOR yeast 98, CIT2 TOR yeast 90, AGP1 TOR yeast 111, LAP4-GFP MLPCN 108 and MEP2-GFP yeast 109.
`CC(C)(C)c1ccc(C(=O)OCc2c(-c3ccccc3)ncc3ccccc23)cc1` gave RPL19A TOR yeast 91, CIT2 TOR yeast 87, AGP1 TOR yeast 85, LAP4-GFP MLPCN 88 and MEP2-GFP yeast 87.
`CCN1CCN(CCCNC(=O)C2CCCN(c3nc4c(C)cc(C)cc4s3)C2)CC1` (stereo unspecified) gave RPL19A TOR yeast 92, CIT2 TOR yeast 85, AGP1 TOR yeast 87, LAP4-GFP MLPCN 94 and MEP2-GFP yeast 93.
`COCCn1c(=N)c(C(=O)NCCc2ccccc2)cc2c(=O)n3cccc(C)c3nc21` gave RPL19A TOR yeast 87, CIT2 TOR yeast 94, AGP1 TOR yeast 84, LAP4-GFP MLPCN 89 and MEP2-GFP yeast 98.
